Only some compounds are listed: those with a hit (about 9.2% of all), similar ones and a draw of the others.
ELG1 genotoxic: qHTS screen for small molecules that induce genotoxicity in human embryonic kidney (HEK293T) cells expressing luciferase-tagged ELG1; HEK293T ELG1-luciferase reporter, luminescence, 16 h; Potency, µM (doses to about 46 µM), without a hit: top-dose activity change, positive = activation, actives largely listed as activators; actives 1.3% (n = 330,000); AID 504466, 2011; further: % of control where 0% means no effect; nearly all actives have a fitted effect of over 60% in size
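Reporter readout depends on ELG1 protein level, which increases with genetic stress. After 16 hr compound exposure at 37 °C, luciferase activity was quantified using ONE-Glo.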
FLuc modulator: qHTS profiling assay for firefly luciferase inhibitor/activator using purifed enzyme and Km concentrations of substrates (counterscreen for miR-21 project) | Luciferin 4-monooxygenase (Photinus pyralis), P08659 | purified FLuc, Km substrates, luminescence inhibition | Potency, µM (top dose mostly 57.5 µM), without a hit: at the top dose activity change, negative = inhibition, usual class: inhibitors | actives 6.9% (n = 360,000) | AID 588342, 2011;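 further: plate controls were vehicle for no effect and reference inhibitor for full effect; nearly all actives have a fitted effect of over 55% in size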
Target sequence (P08659 whole entry, looked up): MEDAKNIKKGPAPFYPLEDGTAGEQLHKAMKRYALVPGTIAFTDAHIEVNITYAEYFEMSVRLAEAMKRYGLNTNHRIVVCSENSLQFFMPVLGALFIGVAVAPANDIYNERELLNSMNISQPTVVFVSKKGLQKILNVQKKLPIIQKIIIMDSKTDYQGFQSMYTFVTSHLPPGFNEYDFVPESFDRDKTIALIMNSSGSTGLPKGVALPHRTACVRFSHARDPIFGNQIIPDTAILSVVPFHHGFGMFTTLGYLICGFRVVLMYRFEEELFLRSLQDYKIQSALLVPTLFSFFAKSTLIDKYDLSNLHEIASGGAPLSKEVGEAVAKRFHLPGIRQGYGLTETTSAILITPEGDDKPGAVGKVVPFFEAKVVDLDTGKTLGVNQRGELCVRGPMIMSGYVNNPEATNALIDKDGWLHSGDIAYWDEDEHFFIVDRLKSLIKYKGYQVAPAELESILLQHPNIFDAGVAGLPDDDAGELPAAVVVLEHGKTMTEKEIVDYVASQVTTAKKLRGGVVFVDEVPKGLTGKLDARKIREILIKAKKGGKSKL
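Purified P. pyralis luciferase, 10 nM final, with Km-level 10 uM D-luciferin and 10 uM ATP in 50 mM Tris acetate pH 7.5, 10 mM Mg acetate, 0.01% Tween-20, 0.05% BSA; 6-point qHTS titration about 60 µM downward; luminescence read.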
ELG1 DNA repair: qHTS screen for small molecules that inhibit ELG1-dependent DNA repair in human embryonic kidney (HEK293T) cells expressing luciferase-tagged ELG1; Potency, µM (top dose mostly 46.1 µM), without a hit: top-dose activity change, negative = inhibition, hits mostly inhibitors; HEK293T ELG1-luciferase reporter, luminescence, 16 h; DNA damage induced by 5-fluorouridine; actives 2.3% (n = 330,000); further: on the % scale 0 is the no-effect control and ±100 the full control effect; nearly all actives have a fitted effect of over 55% in size
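In this reporter screen, reduction of luminescence relative to DMSO vehicle indicated activity. Compounds and 5-fluorouridine were added together to 2,000 cells per well, incubated for 16 hr at 37 °C, then developed with ONE-Glo.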
SMN2 splice up: qHTS Assay for Enhancers of SMN2 Splice Variant Expression; actives 2.8% (n = 210,000); HEK293 SMN2-luciferase splicing reporter, luminescence, 30-36 h; AID 1458, 2008; Potency, µM (doses to about 46.1 µM), for the others: top-dose activity change, positive = activation, usual class: activators; further: % of control where 0% means no effect; nearly all actives have a fitted effect of over 55% in size
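qHTS luciferase splicing reporter: luminescence rises when SMN2 exon 7 is included in transfected HEK293 cells. Compound exposure lasted 30-36 h at 37C, with 4.5 mM final sodium butyrate as control, followed by a ONE-Glo read.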
NPC1 prom act: qHTS Assay for NPC1 Promoter Activators; Huh7 NPC1 promoter luciferase reporter, 24 h; Potency, µM (highest dose often 9.22 µM), for the others: top-dose activation, most hits filed as activators; actives 2.4% (n = 320,000); AID 485313, 2010; further: % of control where 0% means no effect; nearly all actives have a fitted effect of over 60% in size
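NPC1 promoter–luciferase Huh7 cells; 24 h compound; luminescence.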
Rab9 promoter act: qHTS Assay for Rab9 Promoter Activators | actives 2.8% (n = 320,000) | AID 485297, 2010 | Huh7 Rab9 promoter-luciferase reporter, luminescence, 24 h | Potency, µM (doses to about 9.22 µM), without a hit: at the top dose activation, negative = inhibition, actives largely listed as activators; further: % of control where 0% means no effect; nearly all actives have a fitted effect of over 60% in size
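Rab9 promoter-driven luciferase in stably transfected Huh7 cells; 1500 cells/well rested 2 h, exposed to compound in DMSO for 24 h at 37 °C, 5% CO2. Luminescence read 10 min after adding luciferase reagent at ambient temperature.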
* hit, by the source's call; ? = inconclusive; . = no result given. The call rests on the fitted dose curve; in most records, active means well fitted curve in the direction sought with a large enough effect; inconclusive means small, poorly fitted or top-dose-only effect, or another doubt; inactive means no such curve, though single readings can be large; an effect the other way counts as inactive or inconclusive. Potency means the concentration at half of the fitted maximal effect.

SMILES | ELG1 genotoxic | FLuc modulator | ELG1 DNA repair | SMN2 splice up | NPC1 prom act | Rab9 promoter act
Cc1ccc2oc(-c3ccc(C)c(NC(=O)Cc4cccs4)c3)nc2c1 | 1% | ? | -6% | 1% | 27% | 2%
CC(=C/c1ccccc1)/C=N/NC(=O)c1cccs1 | 1.8µM* | 0.95µM* | ? | . | 1.4µM* | 1µM*
COc1cc(OC)c(C(=O)OCCCOC(=O)c2cc(OC)c(OC)cc2OC)cc1OC | 2% | -8% | 12µM* | . | -2% | -2%
Cc1ccc(-c2csc(N=C(N)N)n2)c(C)c1 | 5% | ? | 0% | . | 12% | 13%
CC(NC(=O)CN1CCOCC1)c1ccccc1 (stereo not given) | -1% | 1% | 0% | . | 0% | 9%
O=C(Nc1ccc2oc(-c3ccncc3)nc2c1)c1ccccc1F | 3% | ? | 26% | -38% | 28% | 23%
O=C(NNS(=O)(=O)c1ccc(C(=O)NC2CCCC2)cc1)c1ccncc1 | 1% | 7% | -5% | -4% | -1% | -1%
Cc1ccc(NC(=O)c2cc3cccc([N+](=O)[O-])c3[nH]2)cc1 | ? | 2.4µM* | ? | . | 3.2µM* | 1.3µM*
Cc1cc([N+](=O)[O-])nn1CC(=O)N(C)C1CCCCC1 | 1% | 3% | 21% | . | 0% | -2%
CC(=O)Nc1ccc2c(c1)ncn2-c1ccccc1 | 21µM* | 11µM* | ? | . | 2.8µM* | 1.4µM*
CC(NC(N)=O)C(=O)Nc1ccc(Cl)c(S(=O)(=O)Nc2ccc(Cl)cc2)c1 (stereo not given) | -2% | -5% | -1% | -1% | -5% | -2%
CCOc1ncccc1C(=O)Nc1cccc(S(=O)(=O)N2CCCCC2)c1 | 0% | 6% | 11µM* | . | 0% | -7%
CN1/C(=C\C(=O)COC(=O)c2ccc(O)c(O)c2)C(C)(C)c2ccccc21 | 6% | -14% | 21µM* | -2% | -17% | 0%
C=CCNC(=O)C1CC(=O)N(c2ccc(OCc3ccc(F)cc3)cc2)C1 (stereo not given) | 18µM* | 7.6µM* | ? | . | 1.1µM* | 1.4µM*
Cc1cc(NS(=O)(=O)c2ccc3nc(-c4ccccc4)[nH]c3c2)ccc1Br | . | ? | . | -7% | . | .
O=C1CCCCN1CCCC(=O)N1CCCC(Nc2ccccc2)C1 (stereo not given) | 4% | -4% | 5% | . | 1% | 4%
COc1ccc(N2Nc3n[nH]c(N)c3N2)cc1 | 8% | 27µM* | ? | ? | 20% | ?
O=C1C2Sc3[nH]c(=O)sc3C(c3cc([N+](=O)[O-])ccc3O)C2C(=O)N1c1ccccc1 (stereo not given) | 1% | -6% | 4% | . | 0% | 2%
O=C(CN1C(=O)S/C(=C/C=C/c2ccccc2)C1=O)Nc1ccc(C(=O)O)cc1 | 9% | 4.8µM* | 23% | 11% | -5% | -7%
CCOc1cc(N2CCOCC2)c(OCC)cc1NC(=O)COc1cccc(CC)c1 | -7% | 8% | 23µM* | . | -3% | -12%
O=C(O)Cc1ccc(NC(=O)c2ccc(Cl)c(Cl)c2)cc1 | 12% | 8.5µM* | 2% | 12% | 2% | -5%
O=C(Nc1ccc2c(c1)ncn2C1CCCCC1)c1ccco1 | ? | 13µM* | ? | 23% | ? | 3.5µM*
CCOC(=O)/C=C(\C)N1N=C(c2ccccc2)CC1c1ccccc1 (stereo not given) | -9% | 17µM* | ? | ? | 8% | ?
COCCn1c(=O)[nH]c2cc(C(=O)NCCN3CCN(c4cccc(Cl)c4)CC3)ccc2c1=O | -10% | 2% | 21µM* | -70% | -12% | -10%
CCCCCC(=O)Nc1cccc(C2=NOC3(C2)C[C@H](C(N)=O)N(C(=O)COc2ccc(Cl)cc2)C3)c1 (stereo not given in full) | -15% | -16% | 7.3µM* | . | -9% | -6%
